The panel holds about 79,000 compounds, 15% with a hit somewhere; the sample as a whole holds those more often. Cut-off read from the data, not from the text of the source: active = growth inhibition above about 70%; inactive = the rest.
Experiments:
[1] = NCI Yeast Anticancer Drug Screen. Data for the rad50 strain (AID 155);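 note: 0% = growth of vehicle-only cultures of the same strain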; conditions: S. cerevisiae rad50 strain growth inhibition; at 50.0 µM; active compounds read high
Summary of the method: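 A DNA repair-deficient yeast mutant serves as the test organism; compound-induced growth inhibition is calculated against vehicle-treated cells.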

[2] = NCI Yeast Anticancer Drug Screen. Data for the mec2-1 strain (AID 157); conditions: S. cerevisiae mec2-1 strain, at 50.0 µM, active compounds read high
Summary of the method: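 Vehicle-treated cultures served as reference for growth inhibition of compound-exposed mec2-1 yeast.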

[3] = NCI Yeast Anticancer Drug Screen. Data for the sgs1 mgt1 strain (AID 161);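 note: 0% = growth of cultures given vehicle only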; conditions: S. cerevisiae sgs1 mgt1 strain, at 50.0 µM, active compounds read high
Summary of the method: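 Test agents were incubated with a DNA-repair-mutant yeast strain. Growth was then read and compared against vehicle-treated controls.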

[4] = NCI Yeast Anticancer Drug Screen. Data for the cln2 rad14 strain (AID 165);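 note: 0% = growth equal to vehicle treated cultures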; conditions: S. cerevisiae cln2 rad14 strain, at 50.0 µM, active compounds read high
Summary of the method: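 Each compound was tested on cln2 rad14 yeast. Inhibition of growth was calculated against vehicle-exposed controls.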

[5] = NCI Yeast Anticancer Drug Screen. Data for the bub3 strain (AID 167); conditions: S. cerevisiae bub3 mutant strain, at 50.0 µM, active compounds read high
Summary of the method: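 Inhibition values come from growth of compound-treated mutant yeast normalised to vehicle-treated controls.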

[6] = NCI Yeast Anticancer Drug Screen. Data for the mlh1 rad18 strain (AID 175); conditions: S. cerevisiae mlh1 rad18 strain growth inhibition; at 50.0 µM; active compounds read high
Summary of the method: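 Vehicle-treated cultures served as the reference for growth inhibition in a yeast strain carrying DNA damage repair alterations exposed to each compound.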

Measured: growth inhibition

COC(=O)C1OC1c1ccncc1 (configuration not stated)
inactive: [1] 19.1% | [2] 6.15% | [3] 32.3% | [4] 5.3% | [5] 0.1% | [6] 5.5%

Cc1ccc2c(c1)[n+]([O-])c1c3ccccc3[nH]c1[n+]2[O-]
inactive: [1] 63.2% | [2] 23% | [3] 22.9% | [4] 25.7% | [5] 15.2% | [6] 26.4%

CC12NN=NC1C(=O)NC2=O (configuration not stated)
inactive: [1] 0.85% | [2] -0.75% | [3] 20.6% | [4] 12% | [5] -3.1% | [6] -5.05%

O=CC(O)C(O)C(O)C(O)COC1OC(CO)C(O)C(O)C1O (configuration not stated)
inactive: [1] 22.6% | [2] -11.7% | [3] 21.2% | [4] 8% | [5] 23% | [6] 11.1%

c1csc(NC(Nc2nccs2)C23CC4CC(CC(C4)C2)C3)n1
inactive: [1] 28.1% | [2] 12.7% | [3] -1.4% | [4] 20.6% | [5] 1.1% | [6] 7.45%

CCOC(=O)C1CN(CCc2ccccc2)CCC1=O (configuration not stated)
inactive: [1] 30.9% | [2] -8.65% | [3] 32.1% | [4] 16.5% | [5] 42.8% | [6] 31.8%

CCCOc1cncc(C)n1
inactive: [1] 8% | [2] 19.1% | [3] -3.75% | [4] -3.85% | [5] 13.6% | [6] 9.95%

Reference: PubChem BioAssay (NCI)
